From the antibiotic and cytotoxicity screens of Wong et al. (2023) come the findings set out here.

The campaign covered roughly 39,000 compounds. About 3,300 (8.5%) were called active. This is one part of a sample in which actives are shown more often than they occur.

For this assay, the system named is HepG2. The assay can be described thus: cytotoxicity call (relative viability < 0.9). To be noted: 10 µM.
Consider `C[C@@H]1CN([C@@H](C)CO)C(=O)c2cc(NS(=O)(=O)c3ccc(F)cc3)ccc2O[C@H]1CN(C)Cc1ccc(-c2ccccc2)cc1`, for which the cytotoxicity call was “inactive”.

As for `C[C@H]1CN([C@@H](C)CO)C(=O)c2cccc(NC(=O)c3ccc(-c4nccs4)cc3)c2O[C@H]1CN(C)Cc1ccc(C(F)(F)F)cc1`, the cytotoxicity call was “inactive”.

With `Cc1noc(C)c1S(=O)(=O)Nc1ccc2c(c1)CC(=O)N([C@H](C)CO)C[C@@H](C)[C@@H](CN(C)S(C)(=O)=O)O2`, the cytotoxicity call is “inactive”.

As to `COc1ccccc1C(=O)Nc1ccc2c(c1)C(=O)N(C)[C@@H]1CC[C@@H](CC(=O)NCc3ccc(Cl)c(Cl)c3)O[C@@H]1CO2`, the cytotoxicity call was “active”.

As for `COc1cccc(S(=O)(=O)N[C@H]2C=C[C@H](CC(=O)NC3CCC3)O[C@@H]2CO)c1`, the cytotoxicity call was “inactive”.

Regarding `CN1CCN(C(c2ccccc2)c2ccccc2)CC1`, the cytotoxicity call was “inactive”.

`CC(C)NC(=O)N(C)C[C@H]1Oc2ccc(NS(=O)(=O)c3ccccc3)cc2C(=O)N([C@@H](C)CO)C[C@@H]1C`: the cytotoxicity call was “inactive”.

Take `CC(C)NC(=O)Cn1ccc([N+](=O)[O-])n1`: the cytotoxicity call is “inactive”.

Turning to `COc1ccc(-n2c(C)cc(CN)c2C)cc1`, the cytotoxicity call was “inactive”.

Take `CCCNC(=O)Nc1ccc2c(c1)C(=O)N(C)C[C@@H](OC)[C@@H](C)CN(C(=O)C1CCOCC1)[C@@H](C)CO2`: the cytotoxicity call is “inactive”.

Consider `CC(C)(C)S(=O)N1Cc2cc(C(=O)NCc3ccc(Oc4ccccc4)cc3)nc(-c3cccc(C#CCC4CCCC4)c3)c2[C@@H]1CCO` (stereo not given in full), for which the cytotoxicity call was “inactive”.

Turning to `C[C@H](CO)N1C[C@H](C)[C@@H](CN(C)Cc2ccc(Cl)c(Cl)c2)Oc2ccc(NC(=O)Nc3ccc(F)cc3)cc2CC1=O`, the cytotoxicity call is “active”.

For the compound `CO[C@H]1CN(C)C(=O)c2cc(NS(=O)(=O)c3ccccc3)ccc2OC[C@@H](C)N(C(=O)NC(C)C)C[C@H]1C`, the cytotoxicity call is “inactive”.

For the compound `COc1ccc(CN(C)C[C@H]2Oc3ccc(NC(=O)CCCCCC(=O)Nc4ccccc4N)cc3CC(=O)N([C@@H](C)CO)C[C@@H]2C)cc1`, the cytotoxicity call was “inactive”.

As for `C[C@H]1CN([C@@H](C)CO)C(=O)c2cc(NC(=O)Cn3cnnn3)ccc2O[C@@H]1CN(C)Cc1ccc(C(=O)Nc2ccccc2N)cc1`, the cytotoxicity call was “inactive”.

Take `C[C@@H]1CN([C@H](C)CO)C(=O)c2cc(NC(=O)Cc3cn(C)c4ccccc34)ccc2O[C@@H]1CN(C)Cc1ccc(C(F)(F)F)cc1`: the cytotoxicity call is “active”.

Regarding `C[C@H](CO)N1C[C@H](C)[C@@H](CN(C)S(=O)(=O)c2ccccc2)Oc2ncc(Br)cc2C1=O`, the cytotoxicity call was “inactive”.

As to `C[C@@H]1CN([C@H](C)CO)C(=O)c2cccc(NC(=O)C3CCOCC3)c2O[C@@H]1CN(C)S(=O)(=O)c1ccc(Cl)cc1`, the cytotoxicity call is “inactive”.

Take `COc1ccc(S(=O)(=O)Nc2ccc3c(c2)C(=O)N([C@@H](C)CO)C[C@H](C)[C@@H](CN(C)Cc2ccc(Cl)c(Cl)c2)OCCCC[C@H](C)O3)cc1`: the cytotoxicity call was “active”.

For `C[C@@H]1CN([C@@H](C)CO)C(=O)c2cc(NC(=O)CCCCCC(=O)Nc3ccccc3N)ccc2O[C@@H](C)CCCCO[C@@H]1CN(C)S(=O)(=O)c1ccc(Cl)cc1`, the cytotoxicity call was “inactive”.

In the case of `O=C(NCCCN1CCOCC1)C(=O)NC1CC1`, the cytotoxicity call is “inactive”.

For the compound `CCNC(=O)c1cc2c(c(-c3cccc(-c4cccc(F)c4)c3)n1)[C@@H](CCO)N([S@](=O)C(C)(C)C)C2`, the cytotoxicity call is “inactive”.

Regarding `C[C@@H]1CN([C@@H](C)CO)C(=O)c2cccc(NS(=O)(=O)c3cccs3)c2O[C@H]1CN(C)Cc1ccc(-c2ccccc2)cc1`, the cytotoxicity call is “inactive”.

`COc1ccc(cc1)CN1CC[C@]2(CC1)CN([C@H](CO)c1[nH]c3cc(ccc3c12)OC)C(=O)Nc1ccc(cc1)F`: the cytotoxicity call was “active”.

Regarding `COCC#Cc1cnc2c(c1)C(=O)N([C@@H](C)CO)C[C@@H](C)[C@@H](CN(C)C(=O)Nc1ccc(OC)cc1)O2`, the cytotoxicity call is “inactive”.

Turning to `CCS(=O)(=O)Nc1ccc2c(c1)C(=O)N(C)[C@@H]1CC[C@@H](CC(=O)NCc3ccc(OC)cc3)O[C@H]1CO2`, the cytotoxicity call was “inactive”.

For the compound `C[C@H](CO)N1C[C@H](C)[C@@H](CN(C)Cc2ccc(C(F)(F)F)cc2)OCCCC[C@H](C)Oc2ccc(NC(=O)Nc3ccc(F)cc3)cc2C1=O`, the cytotoxicity call is “inactive”.

On to `C[C@@H]1CN([C@@H](C)CO)C(=O)Cc2cc(NC(=O)Nc3ccc4c(c3)OCO4)ccc2O[C@@H]1CN(C)Cc1ccc(C(F)(F)F)cc1`, for which the cytotoxicity call was “inactive”.

`C[C@H]1CN([C@@H](C)CO)C(=O)Cc2cc(NC(=O)c3ccncc3)ccc2O[C@@H]1CN(C)Cc1ccc(-c2ccccc2)cc1`: the cytotoxicity call is “inactive”.

Consider `CS(=O)(=O)N1C[C@@H]2COC[C@@]2(CN2CCOCC2)C1`, for which the cytotoxicity call was “inactive”.

For the compound `Cc1ccccc1S(=O)(=O)N1C[C@H](O)COC[C@@H]2O[C@@H](CC(=O)N3CCOCC3)CC[C@H]21`, the cytotoxicity call is “inactive”.

As to `C[C@H]1CN([C@@H](C)CO)C(=O)c2cc(NC(=O)Nc3ccc(C(F)(F)F)cc3)ccc2O[C@H]1CN(C)Cc1ccc(Oc2ccccc2)cc1`, the cytotoxicity call was “active”.

Take `C[C@@H]1CN([C@@H](C)CO)C(=O)c2cc(NC(=O)C3CCCCC3)ccc2O[C@@H](C)CCCCO[C@@H]1CN(C)Cc1ccc(C(F)(F)F)cc1`: the cytotoxicity call was “inactive”.

For `C[C@@H]1CN([C@@H](C)CO)C(=O)c2c(c3ccccc3n2C)-c2ccccc2CO[C@@H]1CN(C)Cc1ccc2c(c1)OCO2`, the cytotoxicity call was “inactive”.

With `C[C@H]1CN([C@@H](C)CO)S(=O)(=O)c2ccc(C#Cc3ccc(F)cc3)cc2O[C@@H]1CN(C)C(=O)CN(C)C`, the cytotoxicity call is “inactive”.

As to `C[C@H]1CN([C@@H](C)CO)C(=O)c2cccc(NC(=O)Nc3ccc(C(F)(F)F)cc3)c2O[C@H]1CN(C)S(=O)(=O)c1ccc(Cl)cc1`, the cytotoxicity call is “active”.

Regarding `C[C@H]1CN([C@@H](C)CO)C(=O)Cc2cc(NC(=O)CCN3CCOCC3)ccc2O[C@H]1CN(C)S(=O)(=O)c1ccc(Cl)cc1`, the cytotoxicity call was “inactive”.

With `Cc1ccc(S(=O)(=O)Nc2cccc3c2O[C@@H](CN(C)C(=O)Nc2cccc4ccccc24)[C@@H](C)CN([C@@H](C)CO)C3=O)cc1`, the cytotoxicity call was “inactive”.

Regarding `COc1ccc(NC(=O)N(C)C[C@H]2OCCCC[C@@H](C)Oc3ccc(NC(=O)Nc4c(C)noc4C)cc3C(=O)N([C@@H](C)CO)C[C@H]2C)cc1`, the cytotoxicity call was “inactive”.

For `Cc1cc(C)n(-c2ccc(=O)n(CC(=O)N3CCN(S(=O)(=O)c4ccc(F)cc4)CC3)n2)n1`, the cytotoxicity call was “inactive”.

As to `Cc1ccc(S(=O)(=O)Nc2cccc3c2O[C@@H](CN(C)Cc2ccc(C(F)(F)F)cc2)[C@@H](C)CN([C@H](C)CO)C3=O)cc1`, the cytotoxicity call was “inactive”.

On to `O=C(CCCCCC(=O)Nc1ccccc1O)N/N=C/[C@H](O)[C@@H](O)[C@H](O)[C@H](O)CO[C@H]1O[C@H](CO)[C@H](O)[C@H](O)[C@H]1O`, for which the cytotoxicity call is “inactive”.

For the compound `C[C@@H]1CCCCO[C@@H](CN(C)C(=O)Nc2ccccc2)[C@@H](C)CN([C@H](C)CO)C(=O)c2cc(NC(=O)Nc3ccc(F)cc3)ccc2O1`, the cytotoxicity call was “inactive”.

For `CC(C)NC(=O)c1cccc2cccc(Sc3ccccc3)c12`, the cytotoxicity call was “inactive”.

With `O=c1n(-c2ccccc2)c(=O)n2n1CC(COc1ccccc1)=C1[C@@H](CCc3ccccc3)OB(O)C[C@@H]12`, the cytotoxicity call is “inactive”.

`C[C@H]1CN([C@@H](C)CO)C(=O)Cc2cc(NC(=O)Cn3cnnn3)ccc2O[C@H]1CN(C)S(=O)(=O)c1cccs1`: the cytotoxicity call was “inactive”.

As for `C[C@@H]1CN([C@H](C)CO)S(=O)(=O)c2ccc(C#Cc3ccncc3)cc2O[C@@H]1CN(C)C(=O)Nc1ccc2c(c1)OCO2`, the cytotoxicity call is “active”.

On to `COc1ccc2cc(-c3cc(-c4cc(Cl)cc(Cl)c4)nn3[C@@H](C)c3ccc(C(=O)NCCC(=O)O)cc3)ccc2c1`, for which the cytotoxicity call is “inactive”.

With `C[C@@H]1CN([C@H](C)CO)C(=O)c2cccc(NC(=O)c3ccc(-c4nccs4)cc3)c2O[C@H]1CN(C)C(=O)Nc1ccc2c(c1)OCO2`, the cytotoxicity call is “inactive”.

Turning to `S=C1NCNCN1`, the cytotoxicity call was “inactive”.

On to `Cc1ccc(S(=O)(=O)N2C[C@H](O)COC[C@H]3O[C@H](CC(=O)NCc4ccc(Cl)c(Cl)c4)CC[C@@H]32)cc1`, for which the cytotoxicity call is “inactive”.

On to `CCS(=O)(=O)N1C[C@]2(CCN(CC2)S(=O)(=O)c2cn(cn2)C)c2c([nH]c3cc(ccc23)OC)[C@@H]1CO`, for which the cytotoxicity call was “inactive”.

For `O=C(C[C@H]1CC[C@H](NC(=O)Cc2ccccn2)[C@H](CO)O1)NCCc1ccncc1`, the cytotoxicity call was “inactive”.

In the case of `CNC(=O)C[C@H]1CC[C@@H]2[C@H](COC[C@H](O)CN2C(=O)Nc2ccc3c(c2)OCO3)O1`, the cytotoxicity call was “inactive”.

With `COc1cccc(C#Cc2ccc3c(c2)O[C@@H](CN(C)C(C)=O)[C@@H](C)CN([C@@H](C)CO)S3(=O)=O)c1`, the cytotoxicity call is “active”.

On to `C[C@@H]1CCCCO[C@H](CN(C)S(=O)(=O)c2ccc(F)cc2)[C@H](C)CN([C@@H](C)CO)C(=O)c2cc(NC(=O)Nc3ccc(C(F)(F)F)cc3)ccc2O1`, for which the cytotoxicity call was “active”.

`Cc1noc(C)c1S(=O)(=O)N(C)C[C@H]1Oc2ccc(NS(=O)(=O)c3ccc(Cl)cc3)cc2CC(=O)N([C@@H](C)CO)C[C@@H]1C`: the cytotoxicity call is “inactive”.

For `C[C@H]1CN([C@@H](C)CO)S(=O)(=O)c2ccc(C#Cc3cccnc3)cc2O[C@H]1CN(C)CC1CCOCC1`, the cytotoxicity call is “inactive”.

Regarding `C[C@@H]1CN([C@H](C)CO)C(=O)c2cccc(NC(=O)c3ccncc3)c2O[C@@H]1CN(C)Cc1ccc2c(c1)OCO2`, the cytotoxicity call is “inactive”.

With `C[C@H]1CN([C@@H](C)CO)C(=O)Cc2cc(NC(=O)Nc3ccc(F)cc3)ccc2O[C@H]1CN(C)Cc1ccc(Cl)c(Cl)c1`, the cytotoxicity call was “active”.

As for `C[C@@H]1CN([C@@H](C)CO)C(=O)c2cc(NC(=O)CCCN(C)C)ccc2O[C@H]1CN(C)Cc1ccncc1`, the cytotoxicity call was “inactive”.

For the compound `O=C(c1ccc(Cl)cc1)n1c2ccccc2c2ccccc21`, the cytotoxicity call was “active”.

Turning to `Cc1ccc(S(=O)(=O)N(C)C[C@@H]2Oc3cc(C#Cc4ccccc4)ccc3S(=O)(=O)N([C@H](C)CO)C[C@@H]2C)cc1`, the cytotoxicity call was “inactive”.

As to `C[C@H](CO)N1C[C@H](C)[C@@H](CN(C)Cc2ccc(-c3ccccc3)cc2)Oc2ccc(NS(=O)(=O)c3ccccc3)cc2C1=O`, the cytotoxicity call was “inactive”.

In the case of `O=C(CN1CCOCC1)N[C@H]1CC[C@H](CCn2cc(C3CCCC3)nn2)O[C@@H]1CO`, the cytotoxicity call was “inactive”.

For `C[C@H](CO)N1C[C@H](C)[C@@H](CN(C)C(=O)Nc2ccc3c(c2)OCO3)Oc2ccc(NC(=O)Nc3cccc4ccccc34)cc2CC1=O`, the cytotoxicity call is “inactive”.
